# Measurements taken from PMC7862700, “An all-to-all approach to the identification of sequence-specific readers for epigenetic DNA modifications on cytosine”.
# How the values were obtained:
# Assay in all cases: DAPPL (digital affinity profiling via proximity ligation, sequencing); 10 mM Tris-HCl pH 7.5, 50 mM NaCl, 1 mM DTT, 4% glycerol, room temperature, 30 min; GST-TFs on glutathione beads, 16-mer random dsDNA library, 0.1% formaldehyde crosslink after washing; high values mean tight binding
# Details in all cases: protein: recombinant; tags: N-terminal GST; dsDNA, one strand shown
# ERF = target: T1, ERF (Homo sapiens, UniProt P50548 1-548)
# T1 sequence: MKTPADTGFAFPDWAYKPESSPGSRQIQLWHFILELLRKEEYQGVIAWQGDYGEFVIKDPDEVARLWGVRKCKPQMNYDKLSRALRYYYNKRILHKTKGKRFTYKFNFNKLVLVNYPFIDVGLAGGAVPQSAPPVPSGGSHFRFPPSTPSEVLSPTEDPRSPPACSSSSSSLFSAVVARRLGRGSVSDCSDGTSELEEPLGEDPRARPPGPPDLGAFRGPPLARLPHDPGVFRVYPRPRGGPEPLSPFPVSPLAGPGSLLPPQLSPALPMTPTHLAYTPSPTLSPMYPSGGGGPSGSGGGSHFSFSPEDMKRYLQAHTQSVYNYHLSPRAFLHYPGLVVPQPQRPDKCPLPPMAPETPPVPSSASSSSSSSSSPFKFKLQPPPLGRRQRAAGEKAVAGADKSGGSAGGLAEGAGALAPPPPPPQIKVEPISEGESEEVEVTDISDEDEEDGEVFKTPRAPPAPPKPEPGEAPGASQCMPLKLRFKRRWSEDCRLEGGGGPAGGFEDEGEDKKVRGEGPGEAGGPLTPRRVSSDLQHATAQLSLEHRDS
# Procedure, shortened: (§1)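 In yeast, human transcription factors were expressed with a GST fusion, then pulled down on glutathione beads and given DNA barcodes. Pooled with a tag-only sample, they were exposed to 200 nmole of a 16-mer random double-stranded DNA library (Tris/NaCl/DTT/glycerol buffer, room temperature, 30 min), washed, crosslinked with 0.1% formaldehyde, proximity-ligated using BsaI/T4 ligase for 1 h at 37 °C, PCR-amplified and read on an Illumina NextSeq500. Each hexamer's frequency of reads for a factor, divided by the matching frequency for the tag-only sample, gives the binding signal.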
# ETV3L = target: T2, ETV3L (Homo sapiens, UniProt Q6ZN32 1-361)
# T2 sequence: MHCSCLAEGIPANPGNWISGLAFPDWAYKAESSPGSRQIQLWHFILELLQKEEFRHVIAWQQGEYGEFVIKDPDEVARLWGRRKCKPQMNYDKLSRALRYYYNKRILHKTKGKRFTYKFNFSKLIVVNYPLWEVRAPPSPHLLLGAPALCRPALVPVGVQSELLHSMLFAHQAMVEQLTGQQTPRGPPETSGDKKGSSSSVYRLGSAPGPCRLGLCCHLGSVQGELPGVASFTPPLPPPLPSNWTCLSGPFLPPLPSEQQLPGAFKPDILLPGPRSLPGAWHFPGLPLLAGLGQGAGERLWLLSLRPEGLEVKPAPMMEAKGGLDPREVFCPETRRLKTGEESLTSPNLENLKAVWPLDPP
# Procedure, shortened: as §1
# ETS2 = target: T3, ETS2 (Homo sapiens, UniProt P15036 1-469)
# T3 sequence: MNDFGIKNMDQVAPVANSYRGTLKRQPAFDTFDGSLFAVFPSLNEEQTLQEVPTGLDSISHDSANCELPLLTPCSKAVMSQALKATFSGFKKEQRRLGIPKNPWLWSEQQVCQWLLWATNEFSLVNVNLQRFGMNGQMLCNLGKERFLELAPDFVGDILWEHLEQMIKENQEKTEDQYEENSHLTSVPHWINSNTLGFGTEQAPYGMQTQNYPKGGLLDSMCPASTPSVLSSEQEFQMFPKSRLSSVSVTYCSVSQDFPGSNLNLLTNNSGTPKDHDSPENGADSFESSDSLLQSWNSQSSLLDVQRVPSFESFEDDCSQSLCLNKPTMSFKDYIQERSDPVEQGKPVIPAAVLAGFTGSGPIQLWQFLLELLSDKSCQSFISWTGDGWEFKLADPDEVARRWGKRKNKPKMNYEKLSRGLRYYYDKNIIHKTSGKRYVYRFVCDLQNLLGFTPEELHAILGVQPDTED
# Procedure, shortened: as §1
# ETV3 = target: T4, ETV3 (Homo sapiens, UniProt P41162-2 1-143)
# T4 sequence: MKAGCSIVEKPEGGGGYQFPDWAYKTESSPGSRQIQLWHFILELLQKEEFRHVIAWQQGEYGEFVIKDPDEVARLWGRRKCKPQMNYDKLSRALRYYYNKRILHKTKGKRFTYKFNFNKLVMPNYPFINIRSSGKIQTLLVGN
# Procedure, shortened: as §1
# ELF5 = target: T5, ELF5 (Homo sapiens, UniProt Q9UKW6-2 1-255)
# T5 sequence: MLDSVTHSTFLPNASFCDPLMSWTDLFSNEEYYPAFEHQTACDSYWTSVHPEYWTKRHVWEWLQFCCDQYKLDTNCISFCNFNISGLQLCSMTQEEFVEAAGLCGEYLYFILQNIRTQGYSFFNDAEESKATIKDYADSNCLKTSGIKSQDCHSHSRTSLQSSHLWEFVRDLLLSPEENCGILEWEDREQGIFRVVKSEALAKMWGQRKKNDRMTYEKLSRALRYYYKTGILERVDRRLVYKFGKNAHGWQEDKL
# Procedure, shortened: as §1
# ETV6 = ETV6 (Homo sapiens, UniProt P41212 1-452)
# ETV6, sequence (P41212 whole entry): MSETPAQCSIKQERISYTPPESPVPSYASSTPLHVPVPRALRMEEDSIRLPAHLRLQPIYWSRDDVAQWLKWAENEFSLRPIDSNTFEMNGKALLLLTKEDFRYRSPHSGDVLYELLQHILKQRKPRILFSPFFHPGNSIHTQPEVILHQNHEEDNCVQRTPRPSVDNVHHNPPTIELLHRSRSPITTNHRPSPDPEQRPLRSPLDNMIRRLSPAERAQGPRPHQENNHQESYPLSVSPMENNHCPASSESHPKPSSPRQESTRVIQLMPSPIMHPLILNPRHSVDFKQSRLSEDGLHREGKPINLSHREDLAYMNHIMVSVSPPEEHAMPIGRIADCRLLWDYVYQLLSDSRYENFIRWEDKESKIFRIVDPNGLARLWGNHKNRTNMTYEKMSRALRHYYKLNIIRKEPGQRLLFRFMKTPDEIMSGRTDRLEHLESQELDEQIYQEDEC
# Procedure, shortened: as §1
# ETV7 = target: T6, ETV7 (Homo sapiens, UniProt Q9Y603 1-341)
# T6 sequence: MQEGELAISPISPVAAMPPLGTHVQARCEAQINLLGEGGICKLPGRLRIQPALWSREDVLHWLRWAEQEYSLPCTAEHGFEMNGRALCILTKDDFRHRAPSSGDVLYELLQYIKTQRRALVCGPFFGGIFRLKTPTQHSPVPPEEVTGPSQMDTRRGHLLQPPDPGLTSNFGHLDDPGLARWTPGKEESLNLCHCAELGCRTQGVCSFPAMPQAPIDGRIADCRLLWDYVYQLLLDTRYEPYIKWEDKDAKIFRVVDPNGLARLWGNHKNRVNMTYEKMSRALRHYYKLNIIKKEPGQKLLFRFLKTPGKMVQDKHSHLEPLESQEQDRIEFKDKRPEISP
# Procedure, shortened: as §1
# SPDEF = target: T7, SPDEF (Homo sapiens, UniProt O95238 1-335)
# T7 sequence: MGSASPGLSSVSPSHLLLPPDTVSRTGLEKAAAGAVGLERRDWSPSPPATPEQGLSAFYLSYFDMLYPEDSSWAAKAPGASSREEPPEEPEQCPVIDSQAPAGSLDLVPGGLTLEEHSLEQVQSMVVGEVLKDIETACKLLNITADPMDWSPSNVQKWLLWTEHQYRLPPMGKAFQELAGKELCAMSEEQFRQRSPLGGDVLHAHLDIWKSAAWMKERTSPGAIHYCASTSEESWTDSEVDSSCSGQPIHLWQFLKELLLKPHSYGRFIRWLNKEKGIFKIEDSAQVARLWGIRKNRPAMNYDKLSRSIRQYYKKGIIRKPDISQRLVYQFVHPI
# Procedure, shortened: as §1
Sequence,binding signal (ERF),binding signal (ETV3L),binding signal (ETS2),binding signal (ETV3),binding signal (ELF5),binding signal (ETV6),binding signal (ETV7),binding signal (SPDEF)
CCGAAG,"1.16 fold enrichment (6-mer frequency, TF over GST control)","1.02 fold enrichment (6-mer frequency, TF over GST control)","1.08 fold enrichment (6-mer frequency, TF over GST control)","1.02 fold enrichment (6-mer frequency, TF over GST control)",,,,
AGCCCC,"1.03 fold enrichment (6-mer frequency, TF over GST control)","1.07 fold enrichment (6-mer frequency, TF over GST control)","1.09 fold enrichment (6-mer frequency, TF over GST control)","1.11 fold enrichment (6-mer frequency, TF over GST control)","1.01 fold enrichment (6-mer frequency, TF over GST control)","1.12 fold enrichment (6-mer frequency, TF over GST control)",,
ACCGAA,"1.09 fold enrichment (6-mer frequency, TF over GST control)","1.04 fold enrichment (6-mer frequency, TF over GST control)","1.07 fold enrichment (6-mer frequency, TF over GST control)","1.02 fold enrichment (6-mer frequency, TF over GST control)",,"1 fold enrichment (6-mer frequency, TF over GST control)",,
CGAACT,"1.16 fold enrichment (6-mer frequency, TF over GST control)","1.12 fold enrichment (6-mer frequency, TF over GST control)","1.18 fold enrichment (6-mer frequency, TF over GST control)","1.18 fold enrichment (6-mer frequency, TF over GST control)","1.07 fold enrichment (6-mer frequency, TF over GST control)","1.13 fold enrichment (6-mer frequency, TF over GST control)","1.15 fold enrichment (6-mer frequency, TF over GST control)",
ATCGTT,"1.01 fold enrichment (6-mer frequency, TF over GST control)","1.11 fold enrichment (6-mer frequency, TF over GST control)","1.06 fold enrichment (6-mer frequency, TF over GST control)","1 fold enrichment (6-mer frequency, TF over GST control)",,"1.06 fold enrichment (6-mer frequency, TF over GST control)",,
GCCGAT,"1.13 fold enrichment (6-mer frequency, TF over GST control)","1.07 fold enrichment (6-mer frequency, TF over GST control)",,"1.18 fold enrichment (6-mer frequency, TF over GST control)",,"1.2 fold enrichment (6-mer frequency, TF over GST control)","1.12 fold enrichment (6-mer frequency, TF over GST control)",
TAGCTG,"1.16 fold enrichment (6-mer frequency, TF over GST control)","1.14 fold enrichment (6-mer frequency, TF over GST control)","1.04 fold enrichment (6-mer frequency, TF over GST control)","1.23 fold enrichment (6-mer frequency, TF over GST control)","1.13 fold enrichment (6-mer frequency, TF over GST control)","1.2 fold enrichment (6-mer frequency, TF over GST control)","1.15 fold enrichment (6-mer frequency, TF over GST control)",
AGATAA,"1.02 fold enrichment (6-mer frequency, TF over GST control)","1.09 fold enrichment (6-mer frequency, TF over GST control)","1.04 fold enrichment (6-mer frequency, TF over GST control)",,,"1.06 fold enrichment (6-mer frequency, TF over GST control)",,
CTATAG,"1.03 fold enrichment (6-mer frequency, TF over GST control)","1.05 fold enrichment (6-mer frequency, TF over GST control)","1 fold enrichment (6-mer frequency, TF over GST control)","1.09 fold enrichment (6-mer frequency, TF over GST control)","1.05 fold enrichment (6-mer frequency, TF over GST control)","1.04 fold enrichment (6-mer frequency, TF over GST control)",,
TAGTCT,"1.17 fold enrichment (6-mer frequency, TF over GST control)","1.04 fold enrichment (6-mer frequency, TF over GST control)","1.09 fold enrichment (6-mer frequency, TF over GST control)","1.12 fold enrichment (6-mer frequency, TF over GST control)","1.04 fold enrichment (6-mer frequency, TF over GST control)","1.02 fold enrichment (6-mer frequency, TF over GST control)",,
CAGATG,"1.11 fold enrichment (6-mer frequency, TF over GST control)",,"1.05 fold enrichment (6-mer frequency, TF over GST control)","1.02 fold enrichment (6-mer frequency, TF over GST control)",,"1.03 fold enrichment (6-mer frequency, TF over GST control)","1.13 fold enrichment (6-mer frequency, TF over GST control)",
TAAGGT,"1.06 fold enrichment (6-mer frequency, TF over GST control)",,"1.06 fold enrichment (6-mer frequency, TF over GST control)","1.11 fold enrichment (6-mer frequency, TF over GST control)","1.05 fold enrichment (6-mer frequency, TF over GST control)","1.08 fold enrichment (6-mer frequency, TF over GST control)","1.04 fold enrichment (6-mer frequency, TF over GST control)","1.15 fold enrichment (6-mer frequency, TF over GST control)"
GTCTAA,"1.12 fold enrichment (6-mer frequency, TF over GST control)",,"1.04 fold enrichment (6-mer frequency, TF over GST control)",,"1.03 fold enrichment (6-mer frequency, TF over GST control)",,"1.05 fold enrichment (6-mer frequency, TF over GST control)",
GTTAAA,"1.09 fold enrichment (6-mer frequency, TF over GST control)","1.04 fold enrichment (6-mer frequency, TF over GST control)",,"1.04 fold enrichment (6-mer frequency, TF over GST control)",,"1.08 fold enrichment (6-mer frequency, TF over GST control)",,
GGCTTA,"1.09 fold enrichment (6-mer frequency, TF over GST control)",,"1.09 fold enrichment (6-mer frequency, TF over GST control)","1.05 fold enrichment (6-mer frequency, TF over GST control)",,,,"1.09 fold enrichment (6-mer frequency, TF over GST control)"
AGACTT,"1.02 fold enrichment (6-mer frequency, TF over GST control)",,"1 fold enrichment (6-mer frequency, TF over GST control)","1.09 fold enrichment (6-mer frequency, TF over GST control)","1.2 fold enrichment (6-mer frequency, TF over GST control)","1.04 fold enrichment (6-mer frequency, TF over GST control)","1.02 fold enrichment (6-mer frequency, TF over GST control)",
GGTTCA,"1.01 fold enrichment (6-mer frequency, TF over GST control)",,"1.11 fold enrichment (6-mer frequency, TF over GST control)","1.09 fold enrichment (6-mer frequency, TF over GST control)","1.02 fold enrichment (6-mer frequency, TF over GST control)","1.09 fold enrichment (6-mer frequency, TF over GST control)",,"1.13 fold enrichment (6-mer frequency, TF over GST control)"
GTTCGA,"1.23 fold enrichment (6-mer frequency, TF over GST control)",,"1.12 fold enrichment (6-mer frequency, TF over GST control)","1.06 fold enrichment (6-mer frequency, TF over GST control)",,"1.02 fold enrichment (6-mer frequency, TF over GST control)","1.13 fold enrichment (6-mer frequency, TF over GST control)","1.01 fold enrichment (6-mer frequency, TF over GST control)"
